The source of these data is PubChem BioAssay AID827 (SRMLSC, 2007).

Each structure is given as a SMILES string. About 1,700 (1.2%) of roughly 140,000 compounds were called active. This is one part of a sample in which actives are shown more often than they occur.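 Rule for the calls: active = viability at or below a set limit, 4 SD under the median of all tested compounds (cut at about 3.7% in these data); inactive = the rest.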

The test is described as follows: viability loss in PTEN-deleted colon tumor cells – cell-based, HCT116, CellTiter-Glo, primary screen (AID 827).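 Note: PTEN knockout HCT116 line with beta catenin targeted HCT116 as companion control.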 The note with it: HCT116 PTEN-null viability, 60 h, at 10 µM, stronger effect = lower value.
Take `COc1ccccc1OCC(=O)OCn1c(SC)nnc(C)c1=O`: the viability is 98.3% (inactive). As for `CC(C[N+](C)(C)C)OC(N)=O` (stereo not drawn), the figure is 1.03% (active). `Cc1ccc(CN2C(=O)N/C(=C/c3cc(C)n(-c4ccccn4)c3C)C2=O)cc1`: the viability was 84.5% (inactive). `COc1cc(NC(=O)Nc2ccc(C)cc2)cc([N+](=O)[O-])c1`: the viability was 79.8% (inactive). Under `CCCCC(C(=O)OCC(=O)c1ccc(OC)cc1)N1C(=O)c2ccccc2C1=O` (stereo not drawn) stands 97.5% (inactive). Under `COc1ccc2nc(Nc3nc4ccc(NC(C)=O)cc4s3)sc2c1` stands 1.64% (active).

`CC(C)/C=N/NC(=O)c1cc(Br)ccc1O`: the viability is 89% (inactive). In the case of `CCOC(=O)c1ccc(N/C(=N/S(=O)(=O)c2ccccc2)c2ccccc2)cc1`, the viability was 102% (inactive). Consider `COC(=O)CN1C(C)=Nc2ccc(Br)cc2C1c1ccccc1` (stereo not drawn), for which the viability was 0.62% (active). As for `CC(=O)NC1C(OCc2ccccc2)OC(COC(C)=O)C(OC(C)=O)C1OC(C)=O` (stereo not drawn), the figure is 96.9% (inactive). As for `CCOC(=O)c1ccccc1NS(=O)(=O)c1ccc(OC)cc1`, the figure is 15.6% (inactive); as for `COc1ccc(C2CC(c3ccccc3)=NN2C(=O)CSc2nccc(=O)[nH]2)cc1` (stereo not drawn), 101% (inactive); as for `CC(=O)NC(C)c1nc2ccccc2n1Cc1ccccc1F` (stereo not drawn), 102% (inactive).

On to `CCOc1ccc(C(=O)NC(=S)Nc2ccc(N3CCOCC3)c(Cl)c2)cc1[N+](=O)[O-]`, for which the viability is 70.2% (inactive). Take `Cc1ccc(C)c(NC(=S)NCC(c2cccnc2)N2CCOCC2)c1` (stereo not drawn): the viability was 92.3% (inactive). Under `COc1ccccc1-n1nnnc1S(=O)(=O)Cc1ccc(Cl)cc1` stands 3.39% (active); under `CCn1cc(/C=C2/SC(=S)NC2=O)c(C)n1`, 103% (inactive); under `C/C(=N\NC(=O)c1ccc(CSc2nc(C)cc(C)n2)cc1)C1CCCCC1`, 93% (inactive). On to `c1ccc(-c2cc3c(NCC4COc5ccccc5O4)ncnc3s2)cc1` (stereo not drawn), for which the viability is 42.1% (inactive).

Turning to `Cc1nn(Cc2ccccc2)c(C)c1C(=O)NCCN1C(=O)S/C(=C\c2ccc(F)cc2)C1=O`, the viability is 97.4% (inactive). As for `CCOc1ccc(NC(=O)CCC(=O)N/N=C/c2ccc([N+](=O)[O-])s2)cc1`, the figure is 6.05% (inactive); as for `O=C(c1cccs1)N1CCN(Cc2ccc3c(c2)OCO3)CC1`, 94.4% (inactive).

`OC(CNCC1CCCO1)Cn1c2ccc(Br)cc2c2cc(Br)ccc21` (stereo not drawn): the viability is 1.31% (active). Under `COc1cccc(NC(=O)Cc2ccc(C)cc2)c1` stands 113% (inactive). Under `O=C(COC(=O)[C@H](Cc1ccccc1)NC(=O)c1cccs1)Nc1cc(F)ccc1F` stands 91.4% (inactive). Under `CN(C)CCNC(=O)Cc1ccc([N+](=O)[O-])cc1` stands 98.8% (inactive). On to `COc1ccc(CC(=O)Nc2ccc(-c3nnc(-c4ccc(C)cc4)o3)cc2)cc1`, for which the viability is 2.56% (active).

As to `CCOc1cc(N2CCOCC2)c(OCC)cc1NC(=O)COC(=O)[C@H](Cc1c[nH]c2ccccc12)NC(C)=O`, the viability was 93.5% (inactive). On to `Cc1cc(Br)ccc1NC(=O)C1CCCO1` (stereo not drawn), for which the viability is 97.1% (inactive).

With `CC(C)CCN1C(=O)c2ccc(C(=O)Nc3cccc(S(N)(=O)=O)c3)cc2C1=O`, the viability is 88.8% (inactive). Turning to `Cc1ccc(NC(=O)CC2S/C(=N/N=C3\CCCc4ccccc43)NC2=O)cc1` (stereo not drawn), the viability was 65.5% (inactive). Under `Cc1ccc(S(=O)(=O)N2CCN(CC(=O)N/N=C/c3cc([N+](=O)[O-])ccc3Cl)CC2)cc1` stands 74.4% (inactive). As for `CCC(C)NCCOCCOc1ccc(Br)cc1C` (stereo not drawn), the figure is 71% (inactive). In the case of `Oc1c(CN2CCN(c3ccc(F)cc3)CC2)cc(Cl)c2cccnc12`, the viability is 4.32% (inactive).

With `CCOc1ccc2nc(Nc3nc4ccc(NC(C)=O)cc4s3)sc2c1`, the viability is 90.5% (inactive).

On to `C/C(=N/NS(=O)(=O)c1ccccc1)c1ccc(NC(=O)C(F)(F)F)cc1`, for which the viability was 96.4% (inactive). Under `CCn1c(=O)cc(SCC(=O)NCCC2=CCCCC2)c2ccccc21` stands 91.3% (inactive); under `CCCCOc1ccc(C(=O)NCc2ccncc2)cc1`, 70.3% (inactive).

With `Cc1nc(CC(=O)NNS(=O)(=O)c2ccc(F)c(Cl)c2)cs1`, the viability is 95.8% (inactive). Consider `CCOCCCNC(=O)C(=O)NCCCOCC`, for which the viability is 102% (inactive). As for `COC(=O)c1cc(C(=O)N(Cc2ccccc2)c2ccccn2)cc([N+](=O)[O-])c1`, the figure is 94.2% (inactive); as for `CCc1ccc(NC(=O)c2ccc(Cn3cc([N+](=O)[O-])cn3)cc2)cc1`, 99% (inactive); as for `O=C(NNc1c2ccccc2nc2ccccc12)c1cc2ccccc2cc1O`, 2.39% (active). As for `Cn1cc(C(=O)NCc2ccccc2F)cn1`, the figure is 102% (inactive). As for `c1ccc2c(c1)C(=NC1CCCCC1)NC2=NC1CCCCC1`, the figure is 1.88% (active); as for `CCC(=O)/C=C1\Sc2ccccc2N1CC`, 95.3% (inactive). Turning to `NS(=O)(=O)c1ccc(CCNC(=S)Nc2ccc(S(N)(=O)=O)cc2)cc1`, the viability is 96.8% (inactive). Under `COc1cccc(/C=N/Nc2ncc(C(F)(F)F)cc2Cl)c1O` stands 2.37% (active); under `Cc1nc(-c2ccccc2)sc1C(=O)/C=C/c1ccccc1`, 6.16% (inactive); under `O=C(Cn1c(-c2ccccn2)nc2ccccc21)NCCN1CCOCC1`, 102% (inactive). Under `Oc1ccc(Cl)cc1/C=N/c1nc2ccccc2[nH]1` stands 93.9% (inactive). As for `CCOC(=O)C1=C(c2ccc(OC)cc2)C(=O)c2ccccc2C1=O`, the figure is 1.48% (active); as for `Cc1cc(C)cc(OCC(=O)Nc2nc3ccc([N+](=O)[O-])cc3s2)c1`, 103% (inactive); as for `COc1ccccc1NC(=O)CCCc1c[nH]c2ccccc12`, 92.8% (inactive).

Regarding `N=c1n(CCc2ccccc2)c2ccccc2n1Cc1ccccc1F`, the viability was 1.8% (active).

With `O=C(c1cncc(Br)c1)N1CCN(c2ccc([N+](=O)[O-])cc2)CC1`, the viability was 83.7% (inactive). As for `CC(=O)c1c(N2CCN(c3ccc(F)cc3)CC2)nc(=S)n(-c2ccccc2)c1C`, the figure is 93% (inactive); as for `Cc1[nH]n(-c2ccccc2)c(=O)c1/C=N/NC(=O)c1ccoc1C`, 3.19% (active); as for `O=[N+]([O-])c1ccc(C=Nc2ccc(Cl)cc2Cl)s1`, 2.41% (active).

Regarding `CCC(CC)C(=O)N1CC(=O)Nc2ccc(Br)cc2C1c1ccccc1` (stereo not drawn), the viability is 71.6% (inactive).

Regarding `CCN(CC)CCn1c(/N=C/c2cc(Br)ccc2O)nc2ccccc21`, the viability was 94% (inactive). Under `N#C/C(=C(/O)COC(=O)COc1ccc(Cl)cc1)c1nc2ccccc2[nH]1` stands 5.27% (inactive); under `COc1ccc(OC)c(C2C3=C(N=c4s/c(=C\c5cccc(O)c5)c(=O)n42)c2ccccc2CC3)c1` (stereo not drawn), 3.19% (active). As for `COc1ccc(O[C@H]2C=C[C@@H](c3ccccc3)O[C@@H]2CO/N=C/C[C@@H]2C=C[C@H](OC(C)=O)[C@@H](COC(C)=O)O2)cc1`, the figure is 85% (inactive); as for `Cc1nc(C)c(C(=O)Nc2cccc(C)c2C)o1`, 109% (inactive). In the case of `O=C(c1cccc2ccccc12)N1CCN(c2ccccc2F)CC1`, the viability is 90.8% (inactive). Under `CC1(C)C2CC=C(/C=N/NC(=O)c3ccc(Cl)cc3)C1C2` (stereo not drawn) stands 90.5% (inactive); under `O=C1/C(=C\c2cccnc2)CN(Cc2ccccc2)C/C1=C\c1cccnc1`, 1.06% (active). Under `O=C1CCCCC(=O)c2ccccc2N1` stands 97.7% (inactive); under `Cc1cc(C)cc(NC(=S)NCc2ccc(F)cc2)c1`, 78.2% (inactive).

In the case of `O=C(/C=C/c1ccccc1[N+](=O)[O-])NCC1CCCO1` (stereo not drawn), the viability is 102% (inactive).

Regarding `COc1ccc(CC(=O)N/N=C(\C)c2ccccn2)cc1`, the viability was 4.88% (inactive). With `CCc1nnc(NC(=O)[C@@H](NC(=O)c2cccc(C)c2)C(C)C)s1`, the viability was 80.8% (inactive).

For the compound `O=C(Nc1cccc2ccccc12)N1CCN(Cc2ccc3c(c2)OCO3)CC1`, the viability was 1.32% (active). Under `CC(=O)c1cc(-c2ccccc2)n(CCC(=O)NC2CCCCCC2)c1C` stands 74.8% (inactive); under `Cc1cc(C)c2nc(SCCC#N)nc(C)c2c1`, 109% (inactive). Take `CC(C)(C)CC(C)(C)NCC(O)COCCOc1ccc(Br)cc1` (stereo not drawn): the viability is 1.74% (active). As for `COC(=O)c1sc2ncccc2c1OCc1ccc(Cl)cc1Cl`, the figure is 63.7% (inactive). As for `O=C(Nc1ccccc1)/C(=C/c1ccc([N+](=O)[O-])cc1)NC(=O)c1ccccc1`, the figure is 95.2% (inactive). As for `O=C(Nn1c(-c2ccc(Cl)cc2)nc2ccccc2c1=O)c1cccnc1Cl`, the figure is 102% (inactive); as for `COc1ccc(C(CCN(Cc2ccc(OC)c(OC)c2)C(=O)CCl)c2ccccc2)cc1` (stereo not drawn), 1.54% (active). Take `CCCCCC(=O)Nc1ccc(C(=O)N/N=C/c2ccc([N+](=O)[O-])cc2)cc1`: the viability is 1.62% (active).

Consider `COc1ccc(OCc2cn3c(C)cc(C)nc3n2)cc1`, for which the viability was 99.6% (inactive). Under `O=C(Nc1cc(C(F)(F)F)ccc1Cl)C(=O)N1CCCCC1` stands 91.1% (inactive); under `C=CCOc1ccc(/C=N/NC(=O)C(C)Sc2ccccn2)cc1OCC` (stereo not drawn), 103% (inactive); under `CC(=O)c1ccc(NC(=S)NC(=O)CC(C)C)cc1`, 98.8% (inactive). Under `CCOC(=O)/C(=C\c1ccc([N+](=O)[O-])cc1)C(=O)c1cc(C(C)=O)c(Nc2ccccc2)s1` stands 1.45% (active). Under `Cc1ccc(OCc2nnc(SC3CCc4ccccc4C3=O)n2C)cc1` (stereo not drawn) stands 85.3% (inactive).

For the compound `O=C(Cc1ccccc1)Nc1cccc(C(=O)N/N=C/c2ccco2)c1`, the viability was 92.6% (inactive). Under `COC(=O)CN1C(=O)C(O)=C(C(C)=O)C1c1ccc([N+](=O)[O-])cc1` (stereo not drawn) stands 96.7% (inactive). For the compound `COc1cccc(/C=N/NC(=O)c2cccc([N+](=O)[O-])c2)c1OS(=O)(=O)c1ccc(C)cc1`, the viability was 71.7% (inactive). Under `CCCCCNC(=O)c1cccnc1SCC(=O)Nc1ccccc1OC` stands 91.1% (inactive); under `CCOc1ccc2nc(Cl)c(C3CC(c4ccccc4)=NN3C(=O)c3cccs3)cc2c1` (stereo not drawn), 1.17% (active); under `COC(=O)Cc1ccc(NC(=S)NCc2ccc(Cl)cc2)cc1`, 83.4% (inactive). As for `c1ccc2[nH]c(NCCN3CCOCC3)nc2c1`, the figure is 103% (inactive); as for `COC(=O)C(NC(=O)c1ccc(OC)cc1)(Nc1ncc(S(=O)(=O)c2ccc([N+](=O)[O-])cc2)s1)C(F)(F)F` (stereo not drawn), 72.2% (inactive); as for `O=C(CC(=O)N/N=C\c1cccc(Cl)c1Cl)NCc1ccccc1`, 90.4% (inactive). As for `Cc1coc2c(O)cc3c(c12)OC1(N2CCCCC2)C(=O)NCCCC31` (stereo not drawn), the figure is 2.96% (active).
